{"source": "PubChem BioAssay (NCATS)", "experiment": "qHTS screen for small molecules that inhibit ELG1-dependent DNA repair: Hit Confirmation with MMS Viability (AID 624251);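 note: ELG1-luc HEK293T cells co-treated with 10 µM MMS; nearly all actives have a fitted effect of over 60% in size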", "conditions": "Cell viability with MMS", "description": "Cancer cells divide rapidly compared to normal cells in the body. During cell division, cancer cells need to duplicate their genome by DNA replication. The failure of genome duplication leads to cancer cells' death. Therefore, inhibitors of DNA replication could specifically kill cancer cells. Based on this concept, many chemotherapeutic agents were developed and have been used to treat cancer patients. However, there are a limited number of agents available in the clinical setting, and some of those that do exist have low efficacy and severe side effects. Therefore, if we can find the compounds that effectively block DNA replication either by directly damaging DNA or by inhibiting other cellular mechanisms, the options for cancer treatment will be broadened. With this in mind, we developed a quantitative high-throughput ELG1-luciferase reporter gene assay. Small molecules that specifically block ELG1 function in response to DNA damage can be identified by monitoring the suppression of luciferase activity. […]\nELG1-luc HEK293T cells will be seeded in 1536-well plates at a density of 2,000 cells/well. […] 16 hours following the addition of the compounds, cell viability will be measured using Cell Titer Glo.", "note": "This is one part of the list. Inconclusive results are not listed. Active and inactive are the calls of the source. Calls come from the whole dose curve; as a rule, active = well fitted cell-killing curve with a large enough effect; inconclusive = small, poorly fitted or top-dose-only effect, or effect the other way; inactive = flat fitted curve, though single readings scatter. Potency is the fitted concentration of half-maximal effect."}
{"smiles": "C[C@@]12CC[C@H]3[C@@H](CC[C@]4(O)C[C@H](O)CC[C@@]34C=O)[C@]1(O)CC[C@@H]2C1=CC(=O)OC1", "values": [{"measurement": "Potency", "result": "1.07 µM (active)"}]}
